Measured values published in PubChem BioAssay (NCI).
About 79,000 compounds went through this panel and 15% of them were active in at least one assay; those are over-represented in the sample as a whole. Rule as the data show it: active = growth inhibition above about 70%; inactive = the rest.

What was measured:
[1] = NCI Yeast Anticancer Drug Screen. Data for the rad50 strain (AID 155);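 also: 0% = growth of vehicle-only cultures of the same strain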; conditions: S. cerevisiae rad50 strain growth inhibition; at 50.0 µM; active compounds read high
Method in brief: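 Inhibition values express reduced yeast growth in compound-treated cultures relative to vehicle-treated controls.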

[2] = NCI Yeast Anticancer Drug Screen. Data for the mec2-1 strain (AID 157); conditions: S. cerevisiae mec2-1 strain, at 50.0 µM, active compounds read high
Method in brief: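 Test agents were screened against the mec2-1 yeast strain, with defined DNA repair or cell cycle alteration. Growth was scored as inhibition against vehicle-only controls.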

[3] = NCI Yeast Anticancer Drug Screen. Data for the sgs1 mgt1 strain (AID 161);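 also: 0% = growth of cultures given vehicle only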; conditions: S. cerevisiae sgs1 mgt1 strain, at 50.0 µM, active compounds read high
Method in brief: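 Read-out: growth inhibition vs vehicle controls. Cells: mutant yeast strain deficient in DNA damage repair.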

[4] = NCI Yeast Anticancer Drug Screen. Data for the cln2 rad14 strain (AID 165);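 also: 0% = growth equal to vehicle treated cultures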; conditions: S. cerevisiae cln2 rad14 strain, at 50.0 µM, active compounds read high
Method in brief: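 Growth of compound-exposed yeast (cln2 rad14 genotype) measured and expressed as inhibition relative to vehicle.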

[5] = NCI Yeast Anticancer Drug Screen. Data for the bub3 strain (AID 167); conditions: S. cerevisiae bub3 mutant strain, at 50.0 µM, active compounds read high
Method in brief: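 Steps: expose the mutant yeast strain to compound; grow alongside vehicle-treated cultures; measure growth; express inhibition against the vehicle cultures.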

[6] = NCI Yeast Anticancer Drug Screen. Data for the mlh1 rad18 strain (AID 175); conditions: S. cerevisiae mlh1 rad18 strain growth inhibition; at 50.0 µM; active compounds read high
Method in brief: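 In this whole-cell yeast screen, a strain with altered DNA damage repair is challenged with compound, and its growth is measured against matched vehicle-treated controls.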

Measured: growth inhibition

CC(C)C(=O)CC(c1ccc(Cl)cc1)N1N=C(C(C)C)CC1c1ccc(Cl)cc1 (stereo not given)
inactive: [1] 8.05% | [2] 15.2% | [3] 6.95% | [4] -27.4% | [5] 40% | [6] 14.4%

O=C(N/N=C/c1ccc(Cl)cc1Cl)c1cccc2ccccc12
inactive: [1] 8.2% | [2] -6.3% | [3] -15% | [4] -5.6% | [5] 11.6% | [6] 3.1%

O=C(Cc1ccc([N+](=O)[O-])c([N+](=O)[O-])c1CC(=O)C(=O)Nc1cc(Cl)ccc1Cl)C(=O)Nc1cc(Cl)ccc1Cl
inactive: [1] -16% | [2] -23.8% | [3] -14.8% | [4] 12.3% | [5] 25.1% | [6] -4.3%

CC(C)C(O)(C(=O)OCC1=CC[N+]2(C)CCC(O)C12)C(C)O (stereo not given)
inactive: [1] 27.6% | [2] -15.3% | [3] 11.4% | [4] -21.4% | [5] -3.2% | [6] 1.95%

Cn1c(-c2ccccc2)c2c(=O)oc3ccccc3c2c1-c1ccccc1
inactive: [1] -14.6% | [2] 8.8% | [3] 9.55% | [4] 1.8% | [5] 8.25% | [6] 19.1%

CCOC(=O)C(=O)c1c(C)[nH]c(C)c1C(=O)OCC
inactive: [1] -2.15% | [2] -4.8% | [3] 17.1% | [4] -23.1% | [5] 7.3% | [6] -9.1%

COc1cccc[n+]1C
inactive: [1] 10.2% | [2] 3.45% | [3] -2.15% | [4] 8.3% | [5] 5.4% | [6] 7.45%

Oc1c(N=Nc2ccccc2)c2ccccc2c2ccc3ccccc3c12
inactive: [1] -23.3% | [2] -13.7% | [3] -7.6% | [4] -15.9% | [5] -8.2% | [6] 6.85%

CC(C(N)=O)C(=O)c1ccccc1 (stereo not given)
inactive: [1] 9.9% | [2] -12.4% | [3] -24.3% | [4] -7.15% | [5] -21.2% | [6] 0.15%

O=[N+]([O-])c1ccc(-c2cccc3ccccc23)c([N+](=O)[O-])c1
inactive: [1] 15.7% | [2] 34.9% | [3] 17.1% | [4] 15.9% | [5] 33.5% | [6] 21.1%

COC(=O)/C=C/c1ccc([N+](=O)[O-])cc1
inactive: [1] -6.3% | [2] -2.5% | [3] 20.9% | [4] -24% | [5] 8.15% | [6] -18.2%

CCCCCCCCCCCCCCCCCCCOc1ccc(OCCCCCCCC)cc1
inactive: [1] 40.8% | [2] -11.8% | [3] 17.6% | [4] -11.2% | [5] 3.4% | [6] 3%

C=C(C(=O)O)C1CC[C@@]2(C)CCC[C@@](C)(O)C2C1 (stereo not given in full)
inactive: [1] 21.1% | [2] -5.8% | [3] -7.75% | [4] 10.8% | [5] -3.35% | [6] 25.6%

O=C1NC(=S)N/C1=C\c1cccs1
inactive: [1] -20.6% | [2] -7.25% | [3] 15.4% | [4] -19.9% | [5] -7.35% | [6] -44.6%

COc1ccc([N+](=O)[O-])c2c(NCC(O)CO)ccnc12 (stereo not given)
inactive: [1] -0.35% | [2] -11% | [3] -9.7% | [4] -8.2% | [5] -25.1% | [6] -47.2%

S=C1CSc2c(ccc3ccccc23)N1
inactive: [1] -30.8% | [2] -14.8% | [3] 19.2% | [4] 4.95% | [5] 19.9% | [6] -9.4%

NC(=O)C(CCCCNc1c(C(=O)O)cc([N+](=O)[O-])cc1[N+](=O)[O-])NC(=O)c1ccccc1 (stereo not given)
inactive: [1] 14.4% | [2] -6.05% | [3] -19.1% | [4] -7.95% | [5] -2% | [6] 28.8%

CN1C/C(=C\C=C\c2ccccc2)C(=O)/C(=C/C=C/c2ccccc2)C1
inactive: [1] 66.7% | [2] 16.9% | [3] 14.8% | [4] 11.8% | [5] 11.2% | [6] 0.2%

Nc1ccc(C(=O)c2ccccc2)cc1Cl
inactive: [1] 60.7% | [2] 35% | [3] 56.4% | [4] 6.75% | [5] 36.2% | [6] 36.1%

O=C(O)CC(C(=O)O)c1ccccc1[N+](=O)[O-] (stereo not given)
inactive: [1] -26.9% | [2] -3.8% | [3] -24.2% | [4] -32.5% | [5] -1.1% | [6] -7.8%
